# Numbering of substitutions follows the chain as printed.
# Columns and labels:
# Experiment in all cases: PBM; 200 nM protein, PBS
# Conditions in all cases: dsDNA, one strand shown
# [1] = target: T1, PAX4 (Homo sapiens, UniProt O43316 9-242, R200K)
# T1 sequence: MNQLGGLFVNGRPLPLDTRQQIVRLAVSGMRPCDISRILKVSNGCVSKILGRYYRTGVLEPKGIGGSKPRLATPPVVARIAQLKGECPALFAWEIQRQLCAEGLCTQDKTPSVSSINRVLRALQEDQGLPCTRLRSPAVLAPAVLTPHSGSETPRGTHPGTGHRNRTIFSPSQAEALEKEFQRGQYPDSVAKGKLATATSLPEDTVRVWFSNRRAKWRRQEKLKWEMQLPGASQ
# [2] = target: T2, PAX4 (Homo sapiens, UniProt O43316 9-242)
# T2 sequence: T1 sequence with K192R
# [3] = target: HOXA2 (Homo sapiens, UniProt O43364 129-215, R185T)
# HOXA2 (Homo sapiens, UniProt O43364 129-215, R185T), sequence (O43364 129-215 R185T): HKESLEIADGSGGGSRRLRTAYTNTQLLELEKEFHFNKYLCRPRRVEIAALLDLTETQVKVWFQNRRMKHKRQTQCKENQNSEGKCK
# [4] = target: T3, PAX4 (Homo sapiens, UniProt O43316 9-242, R200Q)
# T3 sequence: T1 sequence with K192Q
# [5] = target: PITX2 (Homo sapiens, UniProt Q99697 72-157)
# [6] = target: HOXA2 (Homo sapiens, UniProt O43364 129-215, R185K)
# HOXA2 (Homo sapiens, UniProt O43364 129-215, R185K), sequence (O43364 129-215 R185K): as the sequence (O43364 129-215 R185T) above, with T57K counted along it
# [7] = target: T4, PAX4 (Homo sapiens, UniProt O43316 9-242, F177V)
# T4 sequence: T1 sequence with F169V, K192R
# [8] = target: T5, PAX4 (Homo sapiens, UniProt O43316 9-242, F177Y)
# T5 sequence: T1 sequence with F169Y, K192R
# [9] = target: T6, PAX4 (Homo sapiens, UniProt O43316 9-242, R227W)
# T6 sequence: T1 sequence with K192R, R219W
# [10] = target: HOXA2 (Homo sapiens, UniProt O43364 129-215, Y150S)
# HOXA2 (Homo sapiens, UniProt O43364 129-215, Y150S), sequence (O43364 129-215 Y150S): as the sequence (O43364 129-215 R185T) above, with Y22S, T57R counted along it
# [11] = target: HOXA2 (Homo sapiens, UniProt O43364 129-215)
# HOXA2 (Homo sapiens, UniProt O43364 129-215), sequence (O43364 129-215): as the sequence (O43364 129-215 R185T) above, with T57R counted along it
# [12] = target: MSX2 (Homo sapiens, UniProt P35548 130-214, R199I)
# MSX2 (Homo sapiens, UniProt P35548 130-214, R199I), sequence (P35548 130-214 R199I): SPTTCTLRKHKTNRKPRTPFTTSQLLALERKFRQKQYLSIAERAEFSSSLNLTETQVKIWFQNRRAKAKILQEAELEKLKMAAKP
# [13] = target: MSX2 (Homo sapiens, UniProt P35548 130-214)
# MSX2 (Homo sapiens, UniProt P35548 130-214), sequence (P35548 130-214): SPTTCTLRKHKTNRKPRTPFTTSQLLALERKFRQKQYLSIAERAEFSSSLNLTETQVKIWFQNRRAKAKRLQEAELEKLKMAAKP
# [14] = target: MSX2 (Homo sapiens, UniProt P35548 130-214, F161Y)
# MSX2 (Homo sapiens, UniProt P35548 130-214, F161Y), sequence (P35548 130-214 F161Y): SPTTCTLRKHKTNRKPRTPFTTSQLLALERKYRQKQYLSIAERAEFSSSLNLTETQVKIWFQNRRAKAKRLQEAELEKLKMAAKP
# [15] = target: T7, NKX2-6 (Homo sapiens, UniProt A6NCS4 118-204)
# T7 sequence: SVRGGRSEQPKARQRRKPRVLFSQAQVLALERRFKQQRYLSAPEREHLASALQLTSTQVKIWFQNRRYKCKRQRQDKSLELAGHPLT
# [16] = target: T8, NKX2-6 (Homo sapiens, UniProt A6NCS4 118-204, F151L)
# T8 sequence: T7 sequence with F34L
# [17] = target: HOXD13 (Homo sapiens, UniProt P35453 263-343, T313R)
# HOXD13 (Homo sapiens, UniProt P35453 263-343, T313R), sequence (P35453 263-343 T313R): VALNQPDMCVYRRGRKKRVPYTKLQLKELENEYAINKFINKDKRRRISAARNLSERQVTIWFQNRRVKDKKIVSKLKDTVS
# [18] = target: HOXD13 (Homo sapiens, UniProt P35453 263-343)
# HOXD13 (Homo sapiens, UniProt P35453 263-343), sequence (P35453 263-343): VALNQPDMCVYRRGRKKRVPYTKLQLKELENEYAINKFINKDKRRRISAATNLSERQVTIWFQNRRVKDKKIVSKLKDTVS
# [19] = target: HOXD13 (Homo sapiens, UniProt P35453 263-343, T313A)
# HOXD13 (Homo sapiens, UniProt P35453 263-343, T313A), sequence (P35453 263-343 T313A): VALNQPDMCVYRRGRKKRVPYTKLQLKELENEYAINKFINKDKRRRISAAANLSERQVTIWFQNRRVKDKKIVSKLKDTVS
# [20] = target: ALX3 (Homo sapiens, UniProt O95076 139-225, N203Q)
# ALX3 (Homo sapiens, UniProt O95076 139-225, N203Q), sequence (O95076 139-225 N203Q): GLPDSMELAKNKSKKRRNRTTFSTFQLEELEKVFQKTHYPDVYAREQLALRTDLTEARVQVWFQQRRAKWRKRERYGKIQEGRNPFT
# [21] = target: ALX3 (Homo sapiens, UniProt O95076 139-225)
# ALX3 (Homo sapiens, UniProt O95076 139-225), sequence (O95076 139-225): as the sequence (O95076 139-225 N203Q) above, with Q65N counted along it
# [22] = target: ALX3 (Homo sapiens, UniProt O95076 139-225, L168Q)
# ALX3 (Homo sapiens, UniProt O95076 139-225, L168Q), sequence (O95076 139-225 L168Q): as the sequence (O95076 139-225 N203Q) above, with L30Q, Q65N counted along it
# [23] = target: ALX3 (Homo sapiens, UniProt O95076 139-225, L168V)
# ALX3 (Homo sapiens, UniProt O95076 139-225, L168V), sequence (O95076 139-225 L168V): as the sequence (O95076 139-225 N203Q) above, with L30V, Q65N counted along it
# [24] = target: ALX3 (Homo sapiens, UniProt O95076 139-225, N203S)
# ALX3 (Homo sapiens, UniProt O95076 139-225, N203S), sequence (O95076 139-225 N203S): as the sequence (O95076 139-225 N203Q) above, with Q65S counted along it
sequence,measurement,setting,value
CGGAGGGC,binding signal,[1],"9.09 upbm affinity estimate (log intensity, higher = more binding, comparable within an allelic series)"
same,binding signal,[2],"9.28 upbm affinity estimate (log intensity, higher = more binding, comparable within an allelic series)"
same,binding signal,[3],"7.21 upbm affinity estimate (log intensity, higher = more binding, comparable within an allelic series)"
same,binding signal,[4],"9.19 upbm affinity estimate (log intensity, higher = more binding, comparable within an allelic series)"
same,binding signal,[5],"7.96 upbm affinity estimate (log intensity, higher = more binding, comparable within an allelic series)"
same,binding signal,[6],"10.3 upbm affinity estimate (log intensity, higher = more binding, comparable within an allelic series)"
same,binding signal,[7],"9.08 upbm affinity estimate (log intensity, higher = more binding, comparable within an allelic series)"
same,binding signal,[8],"9 upbm affinity estimate (log intensity, higher = more binding, comparable within an allelic series)"
same,binding signal,[9],"9.1 upbm affinity estimate (log intensity, higher = more binding, comparable within an allelic series)"
same,binding signal,[10],"10.3 upbm affinity estimate (log intensity, higher = more binding, comparable within an allelic series)"
same,binding signal,[11],"7.24 upbm affinity estimate (log intensity, higher = more binding, comparable within an allelic series)"
GTGTAATA,binding signal,[1],"10.9 upbm affinity estimate (log intensity, higher = more binding, comparable within an allelic series)"
same,binding signal,[2],"11.1 upbm affinity estimate (log intensity, higher = more binding, comparable within an allelic series)"
same,binding signal,[4],"10.8 upbm affinity estimate (log intensity, higher = more binding, comparable within an allelic series)"
same,binding signal,[7],"10.4 upbm affinity estimate (log intensity, higher = more binding, comparable within an allelic series)"
CCGGGGGA,binding signal,[1],"9.19 upbm affinity estimate (log intensity, higher = more binding, comparable within an allelic series)"
same,binding signal,[2],"9.35 upbm affinity estimate (log intensity, higher = more binding, comparable within an allelic series)"
same,binding signal,[12],"9.52 upbm affinity estimate (log intensity, higher = more binding, comparable within an allelic series)"
same,binding signal,[4],"9.16 upbm affinity estimate (log intensity, higher = more binding, comparable within an allelic series)"
same,binding signal,[7],"9.14 upbm affinity estimate (log intensity, higher = more binding, comparable within an allelic series)"
same,binding signal,[13],"9.61 upbm affinity estimate (log intensity, higher = more binding, comparable within an allelic series)"
same,binding signal,[8],"9.09 upbm affinity estimate (log intensity, higher = more binding, comparable within an allelic series)"
same,binding signal,[14],"9.5 upbm affinity estimate (log intensity, higher = more binding, comparable within an allelic series)"
same,binding signal,[9],"9.22 upbm affinity estimate (log intensity, higher = more binding, comparable within an allelic series)"
CGACAGCG,binding signal,[1],"9.45 upbm affinity estimate (log intensity, higher = more binding, comparable within an allelic series)"
same,binding signal,[2],"9.39 upbm affinity estimate (log intensity, higher = more binding, comparable within an allelic series)"
same,binding signal,[15],"9.49 upbm affinity estimate (log intensity, higher = more binding, comparable within an allelic series)"
same,binding signal,[4],"9.48 upbm affinity estimate (log intensity, higher = more binding, comparable within an allelic series)"
same,binding signal,[7],"9.36 upbm affinity estimate (log intensity, higher = more binding, comparable within an allelic series)"
same,binding signal,[8],"9.33 upbm affinity estimate (log intensity, higher = more binding, comparable within an allelic series)"
same,binding signal,[16],"9.32 upbm affinity estimate (log intensity, higher = more binding, comparable within an allelic series)"
same,binding signal,[9],"9.44 upbm affinity estimate (log intensity, higher = more binding, comparable within an allelic series)"
GCCCCACC,binding signal,[1],"9.5 upbm affinity estimate (log intensity, higher = more binding, comparable within an allelic series)"
same,binding signal,[2],"9.33 upbm affinity estimate (log intensity, higher = more binding, comparable within an allelic series)"
same,binding signal,[17],"9.66 upbm affinity estimate (log intensity, higher = more binding, comparable within an allelic series)"
same,binding signal,[4],"9.38 upbm affinity estimate (log intensity, higher = more binding, comparable within an allelic series)"
same,binding signal,[18],"9.74 upbm affinity estimate (log intensity, higher = more binding, comparable within an allelic series)"
same,binding signal,[7],"9.19 upbm affinity estimate (log intensity, higher = more binding, comparable within an allelic series)"
same,binding signal,[8],"9.3 upbm affinity estimate (log intensity, higher = more binding, comparable within an allelic series)"
same,binding signal,[19],"9.8 upbm affinity estimate (log intensity, higher = more binding, comparable within an allelic series)"
same,binding signal,[9],"9.4 upbm affinity estimate (log intensity, higher = more binding, comparable within an allelic series)"
GTACGTAA,binding signal,[1],"10.4 upbm affinity estimate (log intensity, higher = more binding, comparable within an allelic series)"
same,binding signal,[2],"10.6 upbm affinity estimate (log intensity, higher = more binding, comparable within an allelic series)"
same,binding signal,[4],"10.6 upbm affinity estimate (log intensity, higher = more binding, comparable within an allelic series)"
CGGGGCGC,binding signal,[1],"9.09 upbm affinity estimate (log intensity, higher = more binding, comparable within an allelic series)"
same,binding signal,[2],"9 upbm affinity estimate (log intensity, higher = more binding, comparable within an allelic series)"
same,binding signal,[3],"7.19 upbm affinity estimate (log intensity, higher = more binding, comparable within an allelic series)"
same,binding signal,[4],"8.96 upbm affinity estimate (log intensity, higher = more binding, comparable within an allelic series)"
same,binding signal,[6],"9.85 upbm affinity estimate (log intensity, higher = more binding, comparable within an allelic series)"
same,binding signal,[7],"8.91 upbm affinity estimate (log intensity, higher = more binding, comparable within an allelic series)"
same,binding signal,[8],"9.04 upbm affinity estimate (log intensity, higher = more binding, comparable within an allelic series)"
same,binding signal,[9],"9.06 upbm affinity estimate (log intensity, higher = more binding, comparable within an allelic series)"
same,binding signal,[10],"10.3 upbm affinity estimate (log intensity, higher = more binding, comparable within an allelic series)"
same,binding signal,[11],"7.21 upbm affinity estimate (log intensity, higher = more binding, comparable within an allelic series)"
GGGGGGGA,binding signal,[1],"9.06 upbm affinity estimate (log intensity, higher = more binding, comparable within an allelic series)"
same,binding signal,[2],"9.13 upbm affinity estimate (log intensity, higher = more binding, comparable within an allelic series)"
same,binding signal,[3],"6.89 upbm affinity estimate (log intensity, higher = more binding, comparable within an allelic series)"
same,binding signal,[20],"7.53 upbm affinity estimate (log intensity, higher = more binding, comparable within an allelic series)"
same,binding signal,[4],"9.12 upbm affinity estimate (log intensity, higher = more binding, comparable within an allelic series)"
same,binding signal,[6],"9.81 upbm affinity estimate (log intensity, higher = more binding, comparable within an allelic series)"
same,binding signal,[7],"9.01 upbm affinity estimate (log intensity, higher = more binding, comparable within an allelic series)"
same,binding signal,[21],"7.53 upbm affinity estimate (log intensity, higher = more binding, comparable within an allelic series)"
same,binding signal,[8],"9.15 upbm affinity estimate (log intensity, higher = more binding, comparable within an allelic series)"
same,binding signal,[22],"7.42 upbm affinity estimate (log intensity, higher = more binding, comparable within an allelic series)"
same,binding signal,[23],"7.45 upbm affinity estimate (log intensity, higher = more binding, comparable within an allelic series)"
same,binding signal,[9],"9.15 upbm affinity estimate (log intensity, higher = more binding, comparable within an allelic series)"
same,binding signal,[10],"10.2 upbm affinity estimate (log intensity, higher = more binding, comparable within an allelic series)"
same,binding signal,[24],"7.55 upbm affinity estimate (log intensity, higher = more binding, comparable within an allelic series)"
same,binding signal,[11],"7.05 upbm affinity estimate (log intensity, higher = more binding, comparable within an allelic series)"
